Laboratory results taken from PubChem BioAssay (Tox21).
Results filed as inconclusive are left out. The source made the active and inactive calls. Unless noted, calls come from the whole dose curve; as a rule, active = well fitted curve in the direction sought with a large enough effect in the repeat runs; inconclusive = weak or mixed curves; inactive = no such curve, though single readings can be large; an effect the other way counts as inactive or inconclusive.

Tests used:
[1] = qHTS assay to identify small molecule antagonists of the TGF-beta/Smad signaling pathway - cell viability counter screen (AID 1346824); note: nearly all actives have a fitted effect of over 50% in size
Summary of the method: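 SBE-bla HEK 293T cells, incubated overnight, then compound plus 0.25 ng/mL TGF-beta1 (stock added) for 5 hr at 37 C. Viability was read in the same wells by CellTiter-Glo luminescence after 30 min at room temperature.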

[2] = qHTS assay to identify small molecule agonists of the TGF-beta/Smad signaling pathway - cell viability counter screen (AID 1346829); note: top concentration of the series differs between compounds; nearly all actives have a fitted effect of over 45% in size
Summary of the method: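 CellTiter-Glo luminescence readout; SBE-bla HEK 293T cells, overnight plating, compound 5 hr at 37 C/5% CO2, then bla substrate 2 hr RT, then CellTiter-Glo 30 min RT.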

[3] = qHTS assay to identify small molecule agonists of the TGF-beta/Smad signaling pathway (AID 1346859; active = well fitted activation curve with a large enough effect in the signal ratio in the repeat runs, not every such curve was filed as active; the % refers to the signal ratio; note: series mostly up to about 77 µM)
Summary of the method: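 SBE-bla HEK 293T, 4,000 cells/well, plated o/n; cpd in DMSO, 5 hr, 37 C/5% CO2; B/G FRET substrate 2 hr RT; ex 405, em 460/530 nm.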

[4] = target: Thyrotropin-releasing hormone receptor (Homo sapiens) (UniProt P34981); test: qHTS assay to identify small molecule antagonists of the thyrotropin-releasing hormone receptor (TRHR) signaling pathway (AID 1346877; active = well fitted inhibition curve with a large enough effect in the repeat runs, not every such curve was filed as active; note: series mostly up to about 51 µM)
Summary of the method: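 TRHR-expressing HEK293 cells loaded with calcium dye for 2 h at 37 C; compounds pre-incubated 5 min at room temperature before TRH challenge at 1 nM final. Intracellular calcium fluorescence read kinetically for 3 min; 15 concentrations in triplicate.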

[5] = target: Thyrotropin-releasing hormone receptor (Homo sapiens) (UniProt P34981); test: qHTS assay to identify small molecule agonists of the thyrotropin-releasing hormone receptor (TRHR) signaling pathway (AID 1346891; calls by dose curve; note: series mostly up to about 58 µM)
Summary of the method: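 Intracellular calcium rise, read as fluorescence every second for 3 min, served as the agonist signal in dye-loaded HEK293 cells expressing TRHR; each compound ran at 15 concentrations in triplicate.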

[6] = Human pregnane X receptor (PXR) small molecule agonists, qHTS cell viability counter screen (AID 1346977); note: nearly all actives have a fitted effect of over 50% in size
Summary of the method: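 PXR-Luc HepG2, 2,000 cells/well, 5% charcoal-stripped FBS; 5hr settle; cpd 24hr, 37C/5% CO2; CellTiter-Fluor at 23hr, read 1hr later (fluorescence).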

[7] = Caspase-3/7 induction in HepG2 cells by small molecules, qHTS assay (AID 1346978); note: nearly all actives have a fitted effect of over 15% in size
Summary of the method: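 Wild-type HepG2 cells, 2,000/well, settled 5 hr at 37 C and 5% CO2, then compound-treated for 17 hr; caspase-3/7 activity read by luminescent Caspase-Glo 3/7 after 30 min at room temperature.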

[8] = Caspase-3/7 induction in CHO-K1 cells by small molecules, qHTS cell viability counter screen (AID 1346979); note: nearly all actives have a fitted effect of over 35% in size; note: potency is the fitted concentration of half-maximal effect
Summary of the method: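 Cells (CHO-K1, wild type) are plated at 1,500 per well and incubated 5hr. Test compounds in DMSO are then pinned in, followed by 16hr at 37C and 5% CO2. Viability is read by CellTiter-Fluor fluorescence after 1hr.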

[9] = Caspase-3/7 induction in CHO-K1 cells by small molecules, qHTS assay (AID 1346980); note: nearly all actives have a fitted effect of over 15% in size
Summary of the method: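 Wild-type CHO-K1 cells exposed to compounds for 17hr at 37 C, 5% CO2. Caspase-3/7 activity then measured by Caspase-Glo 3/7 luminescence after 30min at room temperature.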

[10] = Caspase-3/7 induction in HepG2 cells by small molecules, qHTS cell viability counter screen (AID 1346981); note: series mostly up to about 92 µM; nearly all actives have a fitted effect of over 30% in size
Summary of the method: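 Wild-type HepG2 cells, 2,000/well, settled 5 hr at 37 C, 5% CO2 before compound addition. Viability read by CellTiter-Fluor fluorescence, reagent added after 16 hr compound exposure, then 1 hr at 37C, in the same wells as the caspase read.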
% is set by controls: 0 for no effect and ±100 for the full control effect.

Chain of Thyrotropin-releasing hormone receptor (Homo sapiens) (P34981 whole entry, looked up): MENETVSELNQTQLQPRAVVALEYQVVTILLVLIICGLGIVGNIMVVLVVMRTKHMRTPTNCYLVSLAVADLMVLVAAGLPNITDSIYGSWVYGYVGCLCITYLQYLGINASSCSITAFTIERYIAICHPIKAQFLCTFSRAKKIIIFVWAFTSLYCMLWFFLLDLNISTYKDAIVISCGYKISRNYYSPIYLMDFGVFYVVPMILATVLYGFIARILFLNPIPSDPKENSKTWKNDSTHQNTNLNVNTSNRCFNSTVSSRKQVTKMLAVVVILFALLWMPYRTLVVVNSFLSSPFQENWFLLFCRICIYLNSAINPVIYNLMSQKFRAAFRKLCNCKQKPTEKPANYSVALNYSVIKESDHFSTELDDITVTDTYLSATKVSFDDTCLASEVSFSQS

C=CC(=O)OCCOC1C2CCC1C1CC=CC12 (stereo unspecified)
inactive: viability change, negative = cytotoxic [1] -7.56% [at 15.8 µM] | activity change, negative = cytotoxicity [2] 7.46% [at 15.8 µM] | activation [3] -4.69% [at 15.8 µM] | activity, negative = inhibition [4] 0.809% [at 10.5 µM] | activation [5] -0.0878% [at 11.8 µM] | activity change, negative = cytotoxicity [6] 5.4% [at 19 µM] | caspase activation [7] 2.88% [at 19 µM] | activity change, negative = cytotoxicity [8] 4.17% [at 19 µM] | caspase-3/7 activation [9] 0.29% [at 19 µM] | activity change, negative = cytotoxicity [10] 6.81% [at 19 µM]

[Cl][Eu]([Cl])[Cl]
inactive: Potency [1] | Potency [2] | outcome [3] | Potency [4] | Potency [5] | Potency [6] | Potency [7] | Potency [8] | Potency [9] | Potency [10]

CC1=CC[C@@H](C(C)(C)O)CC1
inactive: Potency [1] | Potency [2] | outcome [3] | Potency [4] | Potency [5] | Potency [6] | Potency [7] | Potency [8] | Potency [9] | Potency [10]

O=C1OCc2ccccc21
inactive: Potency [1] | Potency [2] | outcome [3] | Potency [4] | Potency [5] | Potency [6] | Potency [7] | Potency [8] | Potency [9] | Potency [10]

CCOC=C(C(=O)OCC)C(=O)OCC
inactive: Potency [1] | Potency [2] | outcome [3] | Potency [4] | Potency [5] | Potency [6] | Potency [7] | Potency [8] | Potency [9] | Potency [10]

C=C(C)CCO
inactive: Potency [1] | Potency [2] | outcome [3] | Potency [4] | Potency [5] | Potency [6] | Potency [7] | Potency [8] | Potency [9] | Potency [10]

COc1c(Br)cc(Br)c(C)c1Br
inactive: Potency [1] | Potency [2] | outcome [3] | Potency [4] | Potency [5] | Potency [6] | Potency [7] | Potency [8] | Potency [9] | Potency [10]

Cc1c[nH]c(=O)[nH]c1=O
inactive: Potency [1] | Potency [2] | outcome [3] | Potency [4] | Potency [5] | Potency [6] | Potency [7] | Potency [8] | Potency [9] | Potency [10]

CCCCCCCCSCc1cc(C)c(O)c(CSCCCCCCCC)c1
active: Potency [8] 68.6 µM
inactive: Potency [1] | Potency [2] | outcome [3] | Potency [4] | Potency [5] | Potency [6] | Potency [7] | Potency [9] | Potency [10]

Nc1ccc(F)c([N+](=O)[O-])c1
inactive: Potency [1] | Potency [2] | outcome [3] | Potency [4] | Potency [5] | Potency [6] | Potency [7] | Potency [8] | Potency [9] | Potency [10]

CC(=O)CC(N)=O
inactive: Potency [1] | Potency [2] | outcome [3] | Potency [4] | Potency [5] | Potency [6] | Potency [7] | Potency [8] | Potency [9] | Potency [10]

O=c1cc[nH]cc1
inactive: Potency [1] | Potency [2] | outcome [3] | Potency [4] | Potency [5] | Potency [6] | Potency [7] | Potency [8] | Potency [9] | Potency [10]

Cc1ccc(C2OC[C@@H]3OC(c4ccc(C)cc4)O[C@H]([C@H](O)CO)[C@@H]3O2)cc1 (stereo partly specified)
inactive: Potency [1] | Potency [2] | outcome [3] | Potency [4] | Potency [5] | Potency [6] | Potency [7] | Potency [8] | Potency [9] | Potency [10]

O=C1CCC(=O)N1
inactive: Potency [1] | Potency [2] | outcome [3] | Potency [4] | Potency [5] | Potency [6] | Potency [7] | Potency [8] | Potency [9] | Potency [10]

COC(=O)c1ccc([N+](=O)[O-])cc1
inactive: Potency [1] | Potency [2] | outcome [3] | Potency [4] | Potency [5] | Potency [6] | Potency [7] | Potency [8] | Potency [9] | Potency [10]

ClC(c1ccccc1)(c1ccccc1)c1ccccc1
inactive: Potency [1] | Potency [2] | outcome [3] | Potency [4] | Potency [5] | Potency [6] | Potency [7] | Potency [8] | Potency [9] | Potency [10]

O=C(Cl)c1ccc(Cl)cc1Cl
inactive: Potency [1] | Potency [2] | outcome [3] | Potency [4] | Potency [6] | Potency [7] | Potency [10]

Oc1cccc2c(O)cccc12
inactive: Potency [1] | Potency [2] | outcome [3] | Potency [5] | Potency [7] | Potency [9] | Potency [10]
active: Potency [8] 54.5 µM

CC(C)(c1ccc(Oc2ccc(N)cc2)cc1)c1ccc(Oc2ccc(N)cc2)cc1
active: Potency [8] 48.6 µM
inactive: Potency [1] | Potency [2] | outcome [3] | Potency [5] | Potency [7] | Potency [9]

O=C(O)CN(CCCN(CC(=O)O)CC(=O)O)CC(=O)O
inactive: viability change, negative = cytotoxic [1] 5.13% [at 15.8 µM] | activity change, negative = cytotoxicity [2] -5.77% [at 15.8 µM] | activation [3] 0.66% [at 15.8 µM] | activation [5] 0.0527% [at 11.8 µM] | caspase activation [7] 0.754% [at 19 µM] | caspase-3/7 activation [9] 5.17% [at 19 µM] | activity change, negative = cytotoxicity [10] -12.2% [at 19 µM]
active: Potency [8] 11.6 µM

C/C(=C\c1ccc(C(=O)O)cc1)c1ccc2c(c1)C(C)(C)CCC2(C)C
inactive: Potency [1] | Potency [2] | outcome [3] | Potency [5] | Potency [6] | Potency [7] | Potency [8] | Potency [9] | Potency [10]

CCCCC/C=C\C=C\C(=O)OCC
inactive: Potency [1] | Potency [2] | outcome [3] | Potency [4] | Potency [5] | Potency [9] | Potency [10]
active: Potency [8] 63.7 µM

Cn1c(=O)[nH]c2ncn(C)c2c1=O
inactive: Potency [1] | Potency [2] | outcome [3] | Potency [5] | Potency [6] | Potency [7] | Potency [8] | Potency [9] | Potency [10]
